Compounds with a hit are over-represented: about 4.2% of the library has one in this group of screens.
DAX1 StAR inh: DAX1 (NR0B1) inhibitors on StAR promoter, primary screen, cell-based, luminescence, SF-1 (NR5A1), full-length DAX-1 | 370,000 tested, 1.1% active | inhibition, % at 6.8 µM | HEK293T StAR-luciferase reporter, SF-1/DAX-1 repression relief;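 active = inhibition above the mean over all tested compounds plus 3 SD, cut at about 3.6% in these data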;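 also: higher inhibition means more luminescence from relief of DAX-1 repression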
hcDAF12 agonist: H. contortus DAF-12 nuclear receptor activators, primary screen, cell-based, luminescence, HEK293, lit1-tk-luc reporter | HEK293 hcDAF-12 lit1-tk-luc reporter; 0% DMSO, 100% Δ7-dafachronic acid | activation, % at 6.8 µM | 370,000 tested, 1.4% active | AID 652067, 2013;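 active = activation above the mean of all tested compounds plus 3 SD, cut at about 5.5% in these data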
ssDAF12 agonist: S. stercoralis DAF-12 nuclear receptor activators, primary screen, cell-based, luminescence, HEK293, GRIP1 co-expression, lit1-tk-luc. Nuclear hormone receptor DAF-12 (Strongyloides stercoralis). 370,000 tested, 1% active. activation, % at 6.8 µM. HEK293 ssDAF-12/GRIP1 lit1-tk-luc reporter; % of 3 µM dafachronic acid response;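 active = activation above the mean over all tested compounds plus 3 SD, cut at about 0.9% in these data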
SMARCA2 activ: SMARCA2 (BRM) function activators, primary screen, cell-based, luminescence, high throughput; MG213 cells, MMTV-luciferase reporter, dexamethasone, overnight; activation, % at 9.1 µM; 370,000 tested, 1% active; in the data active = activation above about 7.8%
hgDAF12 agonist: H. glycines DAF-12 receptor agonists, primary screen, cell-based, luminescence, HEK293, GAL4 fusion, UAS-luciferase; Nuclear hormone receptor DAF-12 (Heterodera glycines), GAL4 fusion; HEK293 GAL4-hgDAF12 UAS-luciferase reporter, agonist luminescence; normalized to butyrate control; activation, % at 6.8 µM; 370,000 tested, 1.8% active; AID 687014, 2013;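 active = activation above a cutoff set at the mean of all screened compounds plus 3 SD, cut at about 10% in these data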
Each line names hits and unclear results; the compound was inactive in the other large screens.

O=C(NCC1CCCO1)C(c1ccncc1)N(Cc1cccs1)C(=O)CN1C(=O)c2ccccc2S1(=O)=O (stereo not drawn)	none
NNC(=O)c1ccc2c(c1)S(=O)(=O)NNC2=O	hgDAF12 agonist 10.8
COc1ccc(Cc2c(-c3cccc(Br)c3)nc3ccc(Cl)cn23)c(C)c1	none
O=c1cc(-c2cccc(Br)c2)oc2cccc(O)c12	hcDAF12 agonist 5.8
COc1ccc(NC(=O)C(=S)NC2CCCCC2)cc1	hgDAF12 agonist 12
COc1cc2ccccc2cc1C(=O)Nc1ccc(Cl)cn1	none
NNC(=O)CSc1nc(-c2ccccc2)cn1-c1ccccc1	none
COC(=O)[C@@]12CCCCC3=C1N(CCC3)C(=O)[C@H]2CC(=O)N1CCCCC1	none
N#CCC(=O)Nc1ccc(C(=O)OCC(=O)c2c[nH]c3ccccc23)cc1	SMARCA2 activ 7.9
Cc1cc(NC(=O)c2ccc(F)cc2)no1	none
COc1ccc(Cc2nc(-c3ccccc3)no2)cc1	hgDAF12 agonist 13
Cc1ccc(NC(=O)C2CCCN2S(=O)(=O)c2cccnc2)c(C)c1 (stereo not drawn)	none
c1ccc2sc(SCSc3nc4ccccc4s3)nc2c1	none
CN(CC(=O)Nc1c(Cl)cccc1Cl)C(=O)Cc1ccc(S(=O)(=O)N2CCOCC2)s1	none
Cc1onc(-c2ccccc2)c1C(=O)N/N=C/C(Br)=C/c1ccccc1	none
CCn1c(CNC(=O)Cc2ccc(OC)cc2)nnc1SCC(=O)NC1CCCCC1	ssDAF12 agonist 1.0
COc1cc(C2NC(=O)CCC2[N+](=O)[O-])c(OC)cc1Br (stereo not drawn)	ssDAF12 agonist 0.9
CCOC(=O)[C@]12CCCC=C1N(CCCOC)C(=O)[C@@H]2CC(=O)NCCCN1CCCC1=O	none
Cc1ccccc1NC(=S)c1nc2ccccc2[nH]1	hcDAF12 agonist 5.8, ssDAF12 agonist 1.2
C/C(=N\NC(=O)c1ccccc1C)c1ccc(NC(=O)c2cccs2)cc1	hgDAF12 agonist 11.9
CCOC(=O)N/N=C(\C)c1ccc(-n2cnnn2)cc1	hgDAF12 agonist 13
COc1ccc(N/N=C(\C#N)C(=N)N2CCOCC2)cc1	none
Cc1ccc(Cc2c(-c3ccc(C#N)cc3)nc3c(C)cc(Br)cn23)cc1	ssDAF12 agonist 1.0
Cc1sc(N/N=C/C=C/c2ccccc2)nc1-c1ccccc1	hcDAF12 agonist 6.0
O=c1cc(-c2ccc(O)cc2)oc2ccc(O)cc12	SMARCA2 activ 7.9, hgDAF12 agonist 13
CN(CC#Cc1ccccc1)C(N)=NC(=O)/C=C/c1ccccc1	none
CC(C)(C)C1CCc2sc(-c3nnc(CCl)o3)cc2C1 (stereo not drawn)	none
O=C(CSc1nc2ccccc2s1)N1CCCCC1	hgDAF12 agonist 12.4
Cc1ccccc1C(=O)NC1CCN(Cc2ccccc2)CC1	ssDAF12 agonist 1.4
COc1ccc(NC(=O)c2onc(C)c2Cl)cc1OC	none
COc1cccc(-c2ccc(C#N)c(SCC(=O)NCCc3ccccc3)n2)c1	ssDAF12 agonist 1.0
CCn1c(COc2ccccc2)nnc1SCC(=O)Nc1ccc(S(=O)(=O)Nc2cc(C)nc(C)n2)cc1	none
CN(C)c1ccc(/C=N/NC(=O)c2sccc2-n2cccc2)cc1	hgDAF12 agonist 11
COc1ccc(-c2csc(Nc3ccc(C)cn3)n2)cc1	hgDAF12 agonist 12
CCN(CC)S(=O)(=O)c1ccc(-c2nnc(SCC(N)=O)n2CC)cc1	none
CC(=O)Nc1ccc(-c2csc(Nc3cccc(C)n3)n2)cc1	hgDAF12 agonist 11
CN[C@H]1C[C@@H](c2ccccc2Br)N(C(C)=O)C[C@H]1CO	none
COc1ccc2[nH]c3c(Cl)ncnc3c2c1	none
COc1cccc2cc(-c3nc4ccccc4o3)c(=O)oc12	hgDAF12 agonist 10.9
O=c1c(C=NCCCn2ccnc2)c(-c2ccccc2)[nH]n1-c1nc2ccccc2s1	DAX1 StAR inh 4.3
Cc1ccc2c(c1)C(N1CCCC1=O)CC(c1ccco1)N2 (stereo not drawn)	hcDAF12 agonist 5.7, hgDAF12 agonist 11
CCOC(=O)c1[nH]c2ccccc2c1NC(=S)Nc1ccccc1	hcDAF12 agonist 6.0, ssDAF12 agonist 2.0
N/C(=N\OC(=O)COc1ccc(Cl)cc1Br)c1cccnc1	hgDAF12 agonist 11
CCC(C)NC(=O)c1ccc2c(SCC(=O)O)c3c(nc2c1)CCCC3 (stereo not drawn)	none
CCCCNC(=O)C1(C)CCCCN1C(=O)c1oc2ccccc2c1C (stereo not drawn)	none
COc1ccc(OCCN(C)Cc2c(O)ccc3ccccc23)cc1	hcDAF12 agonist 6.0
CC(C)(C)C(=O)NC1CCCCN(Cc2cccc(Cl)c2)C1=O (stereo not drawn)	none
CCCCN(C)CCNC(=O)c1ccc(Cn2c(=S)[nH]c3ccc(Br)cc3c2=O)cc1	DAX1 StAR inh 4.0
Cn1c2c(c(=O)n(C)c1=O)C(c1ccccc1Cl)CC(=O)N2 (stereo not drawn)	hcDAF12 agonist 5.8
Oc1ccc(NC(=S)Nc2ccc(F)cc2)cc1	none
COc1ccc(Cc2c(-c3ccccc3)nc3ccc(Br)cn23)c(C)c1	hgDAF12 agonist 13
O=c1c2cc3cc(Cl)ccc3nc2ncn1Cc1ccc(Oc2ccccc2)cc1	hcDAF12 agonist 5.9
CN(c1ccc(OCC(=O)OCC(=O)NC2CCCC2)cc1)S(=O)(=O)c1ccc2ccccc2c1	ssDAF12 agonist 1.2
C/C(=N/NC(=O)c1ccoc1C)C12CC3CC(CC(C3)C1)C2	hgDAF12 agonist 13
COc1ccc(S(=O)(=O)N2CCN(CC(=O)Nc3c(C)n[nH]c3C)CC2)cc1OC	none
N#Cc1ccccc1OCC(=O)NC1CCCCCC1	hgDAF12 agonist 10.9
COc1ccc(NC(=O)Nc2cccc(C)n2)c(OC)c1	none
Cc1cccc(-c2cccc3c4c([nH]c23)[C@@H]2C[C@H](N(C)C(=O)c3ccccc3C)[C@H]([C@H](C)O)CN2CC4)c1	none
COc1ccccc1C1CC(=O)Nc2c1c(=O)n(C)c(=O)n2C (stereo not drawn)	none
CC(=O)NC(c1ccccc1)c1nc(-c2ccc3ccccc3c2)cs1 (stereo not drawn)	none
CCN(CC)c1ccc(NC(=S)NCC2CCCO2)cc1 (stereo not drawn)	DAX1 StAR inh 4.4
COc1ccc(Cl)cc1Nc1nc(N)c2ccccc2n1	none
CC(C)(C)C(=O)Nc1ccccc1-c1nc2ccccc2[nH]c1=O	none
CCNC(=O)N1CCN(c2ccc(N3CCN(C(=O)NCC)[C@H](C)C3)c(C)c2)[C@H](C)C1	none
COc1cccc(S(=O)(=O)N(C)C[C@@H]2Oc3ncc(Br)cc3C(=O)N([C@H](C)CO)C[C@@H]2C)c1	ssDAF12 agonist 1.2

Screening data from PubChem BioAssay.
